From PubChem BioAssay (Tox21)
Results filed as inconclusive are left out. Calls of active or inactive are those of the source. Unless noted, calls follow the shape of the dose curve; as a rule, active = well fitted curve in the direction sought with a large enough effect in the repeat runs; inconclusive = weak or mixed curves; inactive = no such curve, though single readings can be large; an effect the other way counts as inactive or inconclusive.

Tests used:
[1] = biological target: Thyrotropin receptor (Homo sapiens) (UniProt P16473); assay: qHTS assay to identify small molecule agonists of the thyroid stimulating hormone receptor (TSHR) signaling pathway (AID 1224843; calls by dose curve; also: nearly all actives have a fitted effect of over 45% in size)
Chain of Thyrotropin receptor (Homo sapiens) (P16473 whole entry, looked up): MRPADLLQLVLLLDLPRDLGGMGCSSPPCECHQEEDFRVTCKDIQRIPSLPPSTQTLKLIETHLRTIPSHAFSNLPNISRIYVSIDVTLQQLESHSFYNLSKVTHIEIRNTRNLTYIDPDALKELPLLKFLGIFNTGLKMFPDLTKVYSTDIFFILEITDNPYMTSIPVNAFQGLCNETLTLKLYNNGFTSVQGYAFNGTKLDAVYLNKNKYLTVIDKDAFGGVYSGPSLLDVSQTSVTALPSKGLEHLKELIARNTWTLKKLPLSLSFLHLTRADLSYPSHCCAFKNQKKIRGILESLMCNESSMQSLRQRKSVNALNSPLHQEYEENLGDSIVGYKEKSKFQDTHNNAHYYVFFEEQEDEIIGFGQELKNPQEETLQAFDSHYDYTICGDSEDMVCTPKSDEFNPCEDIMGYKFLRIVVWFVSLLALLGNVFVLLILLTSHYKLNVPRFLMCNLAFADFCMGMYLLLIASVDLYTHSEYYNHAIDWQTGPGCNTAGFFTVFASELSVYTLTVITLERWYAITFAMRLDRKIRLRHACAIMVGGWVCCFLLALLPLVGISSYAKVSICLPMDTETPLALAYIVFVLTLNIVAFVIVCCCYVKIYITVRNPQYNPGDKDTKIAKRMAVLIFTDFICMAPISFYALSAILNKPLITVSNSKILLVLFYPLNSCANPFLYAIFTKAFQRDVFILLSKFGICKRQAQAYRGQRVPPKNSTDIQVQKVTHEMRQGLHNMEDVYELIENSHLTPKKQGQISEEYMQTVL
Summary of the method: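 Agonist activity read as cAMP rise via d2/cryptate HTRF competition, 1 h room-temperature detection, in HEK293 cells expressing TSHR. Fifteen-point titrations, each run in triplicate, with a 30 min room-temperature incubation beforehand.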

[2] = qHTS assay to identify small molecule agonists of H2AX (AID 1224845; active = well fitted activation curve with a large enough effect in the signal ratio in the repeat runs, not every such curve was filed as active; the % refers to the signal ratio)
Summary of the method: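 Phospho-H2AX Ser139 measured by HTRF (ex 320 nm; em 665 and 620 nm) after 24 hr antibody incubation. Compounds, 15 concentrations, 0.76% DMSO, were applied to CHO-K1 cells for 3hr at 37C before lysis.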

[3] = qHTS assay to identify small molecule agonists of the hypoxia (HIF-1) signaling pathway (AID 1224846; active = well fitted activation curve with a large enough effect in the signal ratio in the repeat runs, not every such curve was filed as active; the % refers to the signal ratio)
Summary of the method: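 Reporter induction in HRE-bla ME-180 cells is taken as agonism: cells sit 5 hrs after plating, receive compounds or DMSO only, incubate 17 hrs at 37C under 5% CO2, and are loaded with CCF4-AM for beta-lactamase FRET measurement.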

[4] = qHTS assay to identify small molecule agonists of H2AX - cell viability counter screen (AID 1224847; calls by dose curve; also: top concentration of the series differs between compounds; nearly all actives have a fitted effect of over 30% in size)
Summary of the method: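 Read-out: CellTiter-Glo luminescence, 30 min RT. Cells: wild-type CHO-K1, 1000/well, 10% FBS, plated overnight at 37C. Treatment: 15 concentrations, 3 hr, 37C, 0.76% DMSO.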

[5] = qHTS assay to identify small molecule antagonists of the estrogen related receptor (ERR) signaling pathway from Tox21 library (AID 1224848); also: nearly all actives have a fitted effect of over 50% in size; also: potency is read from the fitted curve at half-maximal effect
Summary of the method: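 Luciferase luminescence (ONE-Glo, 30 min room temperature) was the read-out. Cells of the NTP-supplied ERR line, 2,000 per well, were given 6 h at 37 C before compound addition in DMSO and 18 h exposure at 37 C.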

[6] = qHTS assay to identify small molecule agonists of the estrogen related receptor (ERR) signaling pathway from Tox21 library (AID 1224849; calls by dose curve; also: nearly all actives have a fitted effect of over 15% in size); conditions: ERR reporter cell line, ONE-Glo luciferase, 18 h; at 92.4 µM (top of the series) unless noted
Summary of the method: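 Tox21 compounds tested for ERR agonism in an NTP reporter cell line: 18 h treatment at 37 C, then ONE-Glo luminescence.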

[7] = qHTS RealTime-Glo MT Cell Viability Assay in HepG2 cells - 24 hour (AID 1224867); also: nearly all actives have a fitted effect of over 50% in size
Summary of the method: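 qHTS, HepG2, 600 cells/well, RealTime-Glo (NanoLuc + prosubstrate) added with cells; 5 h preincubation; DMSO compound addition; 37 C; luminescence at 0/8/16/24/32/40 h.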

[8] = qHTS RealTime-Glo MT Cell Viability Assay in HEK293 cells - 32 hour (AID 1224868); also: top concentration of the series differs between compounds; nearly all actives have a fitted effect of over 50% in size
Summary of the method: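 Assay medium contained NanoLuc luciferase plus cell-permeant prosubstrate, added with HEK293 cells at 600 cells/well. After 5 h at 37 C/5% CO2 compounds were added; plates stayed at 37 C for 40 h with serial luminescence reads.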

[9] = A CellTox Green Cytotoxicity Assay to monitor cytotoxicity in HEK293 cells - 0 hour (AID 1224869); also: nearly all actives have a fitted effect of over 50% in size
Summary of the method: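 Tox21 screen in HEK293: membrane-impermeant cyanine dye fluoresces on binding dead-cell DNA; compound pinned 5 h post-seeding, plates held at 37 C, signal read repeatedly through 40 h.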

[10] = qHTS assay to identify small molecule agonists of the hypoxia (HIF-1) signaling pathway - cell viability counter screen (AID 1224844; calls by dose curve; also: nearly all actives have a fitted effect of over 50% in size; also: potency is read from the fitted curve at half-maximal effect)
Summary of the method: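 HRE-bla ME-180; 0.5% dFBS; cpd 17 h, 37C, 5% CO2; CellTiter-Glo lum., 30 min RT, post-FRET read, same wells.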
% is scaled to controls: 0 for no effect and ±100 for the full control effect.

CCCC(C)C(=O)O (stereo not given)
active: Potency [5] 52.3 µM
inactive: outcome [1] | outcome [2] | outcome [3] | Potency [4] | activity change, positive = activation [6] -46.3% | outcome [7] | Potency [8] | Potency [9]

CCOC(=O)[C@H](CCc1ccccc1)N[C@@H](C)C(=O)N1CCC[C@H]1C(=O)O
inactive: outcome [1] | Potency [10] | outcome [2] | Potency [4] | Potency [5] | activity change, positive = activation [6] 3.79% [at 42.5 µM] | outcome [7] | Potency [8] | Potency [9]

N[C@@H](CS)C(=O)O
inactive: outcome [1] | Potency [10] | outcome [2] | outcome [3] | outcome [7] | Potency [8] | Potency [9]

CC(C)=CC(=O)O
inactive: outcome [1] | Potency [10] | outcome [2] | outcome [3] | outcome [7] | Potency [8] | Potency [9]

O=C(O)c1ccc[n+]([O-])c1
inactive: outcome [1] | Potency [10] | outcome [2] | outcome [3] | outcome [7] | Potency [8] | Potency [9]

NS(=O)(=O)c1cc2c(cc1Cl)NC(CSCc1ccccc1)=NS2(=O)=O
inactive: outcome [1] | Potency [10] | outcome [2] | Potency [4] | outcome [7] | Potency [8] | Potency [9]

CCCOc1ccccc1-c1nc2n[nH]nc2c(=O)[nH]1
inactive: outcome [1] | Potency [10] | outcome [2] | Potency [4] | outcome [7] | Potency [9]

CCN1CCCC(OC(=O)C(c2ccccc2)c2ccccc2)C1 (stereo not given)
inactive: outcome [1] | Potency [10] | outcome [2] | outcome [7] | Potency [8]

CCC(=O)/C=C/c1ccc(OC)cc1
inactive: outcome [1] | outcome [2] | outcome [3] | Potency [4] | Potency [5] | activity change, positive = activation [6] -2.91% | outcome [7] | Potency [8]

CCCC(=O)O[C@]1(C(=O)CCl)[C@@H](C)C[C@H]2[C@@H]3CCC4=CC(=O)C=C[C@]4(C)[C@@]3(F)C(=O)C[C@@]21C
inactive: outcome [1] | Potency [10] | outcome [2] | Potency [4] | outcome [7] | Potency [8] | Potency [9]

O=S(=O)(c1cccc2cnccc12)N1CCCNCC1
inactive: outcome [1] | Potency [10] | outcome [2] | Potency [4] | activity change, positive = activation [6] -26.8% [at 42.5 µM] | outcome [7] | Potency [8] | Potency [9]

O=C(O)c1ccccc1S
inactive: outcome [1] | Potency [10] | outcome [2] | outcome [7] | Potency [8]

CC(C)(C)OC(=O)N1C[C@@H](F)C[C@H]1C(=O)O
inactive: outcome [1] | Potency [10] | outcome [3] | Potency [4] | outcome [7] | Potency [8] | Potency [9]

CCC(=O)Nc1cccc(N)c1
inactive: outcome [1] | outcome [2] | outcome [3] | Potency [4] | Potency [5] | activity change, positive = activation [6] -10.7% | outcome [7] | Potency [8]

NS(=O)(=O)c1cc2c(cc1C(F)(F)F)NC(Cc1ccccc1)NS2(=O)=O (stereo not given)
inactive: outcome [1] | Potency [10] | outcome [2] | outcome [7] | Potency [8] | Potency [9]

N#CC1(O)CCCCC1
inactive: outcome [1] | Potency [10] | outcome [3] | Potency [4] | Potency [5] | activity change, positive = activation [6] 7.59% | outcome [7] | Potency [8] | Potency [9]

O=c1[nH]c2ccccc2c(=O)n1CCCl
inactive: outcome [1] | outcome [2] | outcome [3] | Potency [4] | Potency [5] | activity change, positive = activation [6] -3.42% [at 42.5 µM] | outcome [7] | Potency [8] | Potency [9]

Fc1ccccc1-c1ccccc1
inactive: outcome [1] | Potency [10] | outcome [2] | outcome [3] | outcome [7] | Potency [8] | Potency [9]

CCN1CCCC1CNC(=O)c1cc(S(N)(=O)=O)ccc1OC (stereo not given)
active: Potency [10] 17.4 µM
inactive: outcome [1] | outcome [2] | Potency [4] | outcome [7] | Potency [9]

N#CCN(CC#N)CCN(CC#N)CC#N
inactive: outcome [1] | Potency [10] | outcome [2] | outcome [3] | Potency [8]

CSc1ccc(C=O)cc1
inactive: outcome [1] | Potency [10] | outcome [2] | Potency [4] | Potency [8]

COc1cccc(OC)c1
inactive: outcome [1] | Potency [10] | outcome [2] | outcome [3] | outcome [7] | Potency [8] | Potency [9]

CC(C)CCCCCCN
inactive: outcome [1] | Potency [10] | outcome [2] | outcome [3] | outcome [7] | Potency [8] | Potency [9]

O=C(O)C(O)[C@H](O)[C@@H](O)[C@H](O)[C@H](O)CO (stereo not given in full)
inactive: outcome [1] | Potency [10] | outcome [2] | outcome [3] | activity change, positive = activation [6] -30.1% | outcome [7] | Potency [9]

COc1cc(O)cc(O)c1
inactive: outcome [1] | Potency [10] | outcome [2] | outcome [3] | outcome [7] | Potency [8] | Potency [9]

NC(N)=NS(=O)(=O)c1ccc(N)cc1
inactive: outcome [1] | Potency [10] | outcome [2] | Potency [4] | outcome [7] | Potency [8] | Potency [9]

CCCCCCCCCCCCCCCCCCOCC(O)CO (stereo not given)
inactive: outcome [1] | Potency [10] | outcome [2] | outcome [3] | outcome [7] | Potency [8]

Nc1cc(N)cc(C(=O)O)c1
inactive: outcome [1] | Potency [10] | outcome [3] | Potency [4] | outcome [7] | Potency [8] | Potency [9]

C[C@H]1O[C@@H](n2cc(F)c(=O)[nH]c2=O)[C@H](O)[C@@H]1O
inactive: outcome [1] | Potency [10] | outcome [2] | Potency [4] | Potency [5] | activity change, positive = activation [6] 2.35% [at 42.5 µM] | outcome [7] | Potency [8] | Potency [9]

NCC[C@H](O)C(=O)N[C@@H]1C[C@H](N)[C@@H](O[C@H]2O[C@H](CN)[C@@H](O)[C@H](O)[C@H]2O)[C@H](O)[C@H]1O[C@H]1O[C@H](CO)[C@@H](O)[C@H](N)[C@H]1O
inactive: activation [1] -3.02% [at 0.349 µM] | activity change, negative = cytotoxicity [10] 3.37% [at 0.29 µM] | activation (H2AX phosphorylation) [2] 0.216% [at 0.582 µM] | activity change, negative = cytotoxicity [4] 2.46% [at 0.582 µM] | activity change, negative = cytotoxic [8] 4.99% [at 0.29 µM] | cytotoxicity [9] -5.15% [at 0.29 µM]
